Results on 28 compounds are retold here after PubChem BioAssay AID1085 (Emory University Molecular Libraries Screening Center, 2008).

Among all 220,000 compounds or so, about 930 (0.42%) were called active. Shown is part of a subset that was picked to be rich in actives. Unmarked numbers belong to inactive results. No stated cut-off is given here; in the data, active means inhibition above about 50%; inactive means the rest.

By inhibition is commonly meant the drop in the measured response relative to a control, in per cent.

The target in the assay is Glycoprotein 42 (Epstein-Barr virus (strain AG876)) (UniProt Q1HVG2). Description: Epstein-Barr virus gp42 inhibitors, primary screen, biochemical, uHTS, fluorescence polarization (AID 1085). The settings on record: Fluorescence polarization binding assay, mP read-out; hits give high values; tested at 21.74 µM.
Sequence of Glycoprotein 42 (Epstein-Barr virus (strain AG876)) (Q1HVG2 whole entry, looked up): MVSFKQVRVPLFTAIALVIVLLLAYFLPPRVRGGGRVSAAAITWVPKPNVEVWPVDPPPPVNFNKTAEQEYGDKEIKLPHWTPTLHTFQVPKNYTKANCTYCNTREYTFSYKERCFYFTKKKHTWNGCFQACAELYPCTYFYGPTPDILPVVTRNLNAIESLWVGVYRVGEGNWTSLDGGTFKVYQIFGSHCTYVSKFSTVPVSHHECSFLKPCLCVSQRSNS
As to `Oc1c(Cl)cc(Cl)c(Cl)c1Cc1c(O)c(Cl)cc(Cl)c1Cl`, the inhibition is 59.7% (active).
The result for `COc1ccc(-c2nn(C)c(=O)c3ccccc23)cc1CNC(=O)C1CCCCC1` reads -11.8%.
With `CCCCCC(=O)Nc1ccc(C(=O)N/N=C/c2ccc([N+](=O)[O-])cc2)cc1` the figure was -19.6%.
With `Cc1occc1C(=O)N1CCCc2ccccc21` the figure was -1.51%; with `CCOC(=O)/C(C#N)=C/c1ccc(N2CCCCC2)cc1`, -25.7%; with `CCN(CC)S(=O)(=O)c1ccc(Cl)c(C(=O)NC(C)C(c2cccs2)N2CCCC2)c1` (stereo not drawn), -7.74%.
In the case of `O=C(C1=C(O)C(=O)N(Cc2ccccc2)C1c1ccco1)c1ccco1` (stereo not drawn), the inhibition is -8.71%.
With `CCO[C@H]1OC(C(=O)N2CCCCCCC2)=C[C@@H](c2ccc(C(F)(F)F)cc2)[C@@H]1CCCO` the figure was 116% (active); with `COc1cc(/C=C(\C#N)c2nc3c(s2)CC(C)CC3)ccc1O` (stereo not drawn), -29.5%.
With `COc1ccc(Cc2n[nH]c(=S)n2NC(=O)Nc2ccc(C)cc2)cc1` the figure was -9.72%.
The result for `Cc1cc(C)n2nc(C(=O)N3CCN(Cc4ccc5c(c4)OCO5)CC3)nc2n1` reads -5.29%.
`Cc1cccc(N=Nc2c(C)[nH]n(-c3ccccc3)c2=O)c1`: the inhibition was 4.36%.
With `O=C(O)COc1ccc(-c2nccc(-c3cccs3)n2)cc1` the figure was 50.4% (active); with `O=S(=O)(Cc1cc(Sc2ccccc2)nc(-c2ccccc2)n1)c1ccccc1`, 3.74%.
The result for `CCO[C@H]1OC(C(=O)N2CCOCC2)=C[C@@H](c2ccc3c(c2)OCO3)[C@@H]1CCCO` reads -9.61%; that for `CCOC(=O)c1c(NC(=O)CNC2CCCc3ccccc32)sc(C(N)=O)c1C` (stereo not drawn), -9.07%.
The result for `CCOC(=O)N1CCN(Cc2nc(Cc3cccc(C(F)(F)F)c3)no2)CC1` reads 5.02%; that for `O=C(Nc1cccnc1)c1ccc(Cl)c([N+](=O)[O-])c1`, -3.95%.
As to `CCN1CC=C2C(C#N)=C(N)C(C#N)(C#N)[C@H](c3ccoc3)[C@H]2C1`, the inhibition is 56.6% (active).
The result for `Cc1sc2nc(CC(N)=O)[nH]c(=O)c2c1-c1ccccc1` reads -7.12%; that for `Cc1ccc(NC(=S)Nc2ncccc2C)c(C)c1`, -9.14%.
With `COC(=O)Cn1nc(-c2ccccc2)c2cc(Cl)ccc21` the figure was -7.25%; with `Cc1oc2c(c1C(=O)N1CCOCC1)C(=O)c1ccccc1C2=O`, -10.1%.
The result for `CC(=O)NC(NC(=S)Nc1c(C)n(C)n(-c2ccccc2)c1=O)C(Cl)(Cl)Cl` (stereo not drawn) reads -9.48%.
`Cc1cccc(N=Nc2c(O)[nH]c3ccc(F)cc23)c1`: the inhibition was 51.7% (active).
The result for `Cc1c(NC(=S)NCc2ccc(F)cc2)cccc1[N+](=O)[O-]` reads -0.91%; that for `COc1ccc(-c2ccc(CNCCCN3CCOCC3)o2)cc1Cl`, -7.89%.
With `CN1CCN(CCNC(=O)Nc2ccc([N+](=O)[O-])cc2)CC1` the figure was -6.33%.
